Source: PubChem BioAssay (Sanford-Burnham Center for Chemical Genomics)
A3A deaminase – APOBEC3A ssDNA deaminase inhibitors, primary screen, selectivity assay for APOBEC3G inhibitor project, biochemical, FAM/TAMRA oligo cleavage fluorescence | DNA dC->dU-editing enzyme APOBEC-3A (Homo sapiens), P31941 | recombinant A3A, FAM/TAMRA ssDNA deamination fluorescence | inhibition, % at 20 µM | hit rate 0.41% among 330,000 | AID 493011, 2011;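 active means at least 40% inhibition at 20 µM here, with at most 30% in a related deaminase screen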;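 further: plate controls were A3A with DMSO for no effect and wells lacking A3A enzyme for full effect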
PABP1 MLLE inh – inhibitors of PABP1 MLLE–PAM2 peptide binding, primary screen, biochemical, fluorescence polarization, FITC-PAM2, GST-MLLE. inhibition, % at 20 µM. hit rate 0.36% among 360,000. AID 588489, 2011; in the data active means inhibition above about 35%, passing the limit was not always enough;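 further: plate controls were DMSO wells with GST-MLLE for no effect and wells lacking GST-MLLE protein for full effect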
eIF4H FP inh – human eIF4H binding inhibitors, primary screen, translation initiation inhibitor project, biochemical, uHTS, fluorescence polarization | Eukaryotic translation initiation factor 4H (Homo sapiens), Q15056 | AID 2012, 2009 | hit rate 0.94% among 290,000 | inhibition, % at 35 µM | eIF4H fluorescence polarization binding assay;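 further: calls also rest on retests at 20 µM and on dose response follow-up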
PABP polyA inh – PABP poly(A) RNA binding inhibitors, primary screen, biochemical, fluorescence polarization, uHTS; AID 2014, 2009; hit rate 1% among 290,000; Polyadenylate-binding protein 1 (Homo sapiens), P11940; calls only at 35 µM;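 further: calls also rest on retests at 20 µM and on dose response follow-up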
PHOSPHO1 block – PubChem AID 1565; inhibition, % at 13.3 µM; recombinant PHOSPHO1, absorbance phosphatase assay; hit rate 1.1% among 290,000; in the data active means inhibition above about 60%
Target sequence (Q8TCT1 whole entry, looked up): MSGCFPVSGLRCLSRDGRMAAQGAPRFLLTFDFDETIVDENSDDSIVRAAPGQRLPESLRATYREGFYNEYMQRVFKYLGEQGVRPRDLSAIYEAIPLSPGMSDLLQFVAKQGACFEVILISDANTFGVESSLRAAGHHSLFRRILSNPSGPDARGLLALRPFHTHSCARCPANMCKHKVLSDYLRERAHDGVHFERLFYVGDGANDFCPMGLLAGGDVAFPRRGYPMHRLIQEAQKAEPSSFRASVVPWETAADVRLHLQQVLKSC
A3G deaminase – APOBEC3G DNA deaminase inhibitors, primary screen, biochemical, fluorescence, single-stranded DNA substrate, uHTS; DNA dC->dU-editing enzyme APOBEC-3G (Homo sapiens), Q9HC16; recombinant A3G, ssDNA deamination FAM/TAMRA fluorescence; inhibition, % at 20 µM; hit rate 0.28% among 330,000; AID 493012, 2011;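 active means inhibition of at least 40% at 20 µM, with no more than 30% in the related APOBEC3A deaminase screen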;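 further: plate controls were DMSO wells with A3G for no effect and wells lacking A3G enzyme for full effect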
Starred values were filed as active, the others as inactive; i = inactive; ? = inconclusive; . = no result shown; + = active, no number. In the library only some 2.6% were active in any assay of this set; here they are far more common. Unless noted, how the calls were made is not given here.

SMILES	A3A deaminase	PABP1 MLLE inh	eIF4H FP inh	PABP polyA inh	PHOSPHO1 block	A3G deaminase
Cc1cc(NC(=O)CN2C(=O)/C(=C/c3ccc(C(C)C)cc3)SC2=S)no1	.	-42.9	.	.	.	.
NS(=O)(=O)c1ccc(CNC(=O)/C=C/c2ccco2)cc1	24.1	-2.7	79.1*	i	31.6	12.7
CCOC(=O)CC(=O)CSc1nnc(Cn2c(=O)sc3ccccc32)n1C	-2.7	0.7	1.8	i	71.1*	-6.4
Nc1cc2c3c(cccc3c1)C(=O)N(CCN1CCCC1)C2=O	.	73.8	113.6*	+	1.0	.
CCOC(=O)c1sc(NC(=O)CSc2nc(C)cc(C)n2)c(C#N)c1C	4.7	-2.0	-6.6	i	11.4	-4.0
O=C(CSc1nnc(CNC(=O)c2c(F)cccc2F)o1)NCc1ccc(F)cc1	5.3	20.2	-3.9	i	-5.4	20.0
COc1ccc(OC)c(NC(=O)c2ccc(-n3cccn3)nc2)c1	1.5	-5.2	105.5*	+	16.2	-0.5
O=C(Nc1nnc(-c2ccc(F)cc2)s1)c1ccco1	-3.6	5.6	6.3	i	26.1	-7.3
CCCn1c(=O)c(C(=O)Nc2ncccc2O)c(O)c2ccccc21	-8.0	9.2	-0.5	i	-17.7	-8.1
Oc1ccc(C[C@H]2CNCCN2CC2CCCCC2)cc1	-3.8	0.7	.	.	.	-4.6
COc1ccccc1CNC(=O)COC(=O)c1cnccn1	-0.7	14.3	-14.5	i	-16.4	-4.8
C1=CC2c3ccccc3NC(c3ccncc3)C2C1 (stereo unspecified)	-2.9	11.8	4.1	i	78.7*	23.0
Cc1c(NC(=O)Oc2ccccc2)sc(=S)n1C	-1.8	38.6*	-3.3	i	5.7	-6.5
CCn1c(-c2cc(-c3cc(OC)ccc3OC)nc3ccccc23)n[nH]c1=S	1.6	-125.3	-0.7	i	90.2*	-1.0
O=C(Nc1ccc2c(c1)OCO2)c1cc2ncc(Br)cn2n1	.	-7.6	54.0*	+	11.4	.
O=c1c2c(nc3cc(-c4ccc(Cl)cc4)[nH]n13)CCS2	-3.9	5.1	?	+	-12.0	-4.2
CC(=O)C1=C(C)N(Cc2ccccc2)C(=O)N[C@H]1CCc1ccccc1	1.9	10.6	5.2	i	18.2	12.5
Cc1cccc(Oc2ccc3c(c2)cc(C(=O)O)n3C)c1	-7.7	-15.8	6.9	i	29.0	-5.2
Cc1onc(-c2ccccc2Cl)c1C(=O)NC(=S)NCC(=O)c1ccccc1	2.7	10.8	-5.8	i	62.9*	0.0
N#C/C(=C/c1ccccc1)C(=O)NCc1ccccc1	-2.4	-2.5	3.8	i	64.3*	-9.1
O=C(CCCCn1c(=O)[nH]c2ccccc2c1=O)NC1CCN(Cc2ccccc2)CC1	-2.9	1.0	-5.8	i	63.0*	-9.6
CC(=O)c1ccc(NC(=S)NC(=O)/C=C/c2ccco2)cc1	-1.3	25.6	61.9*	+	14.9	-2.7
COC(=O)C1=C(C(=O)OC)[C@]2([C@H]3CC=CCN[C@@H](Cc4ccccc4)C(=O)N3Cc3ccccc3)C=C[C@H]1O2	.	-5.9	.	.	.	.
Cc1sc2ncnc(SCC#N)c2c1C	3.7	-5.8	36.6*	i	39.9	11.9
O=C(C/C=N\OCc1ccc([N+](=O)[O-])cc1)Nc1ccccc1	1.9	-3.2	-1.9	i	12.0	-0.4
SMILES	A3A deaminase	PABP1 MLLE inh	eIF4H FP inh	PABP polyA inh	PHOSPHO1 block	A3G deaminase
O=C(NCc1ccco1)C1(S(=O)(=O)c2ccccc2)CC=CC1	-4.0	3.9	-2.5	i	4.7	-9.7
CCC(=NCCc1ccc(OC)c(OC)c1)C1=C(O)CC(C)(C)CC1=O	-0.5	-0.9	+	i	22.6	-2.3
OCCNCCNCc1ccccc1OCc1ccccc1	1.5	-0.7	3.1	i	43.9	-4.1
CCn1c(COc2cccc(C)c2)nnc1SCC(=O)CC(=O)Nc1ccccc1OC	-0.2	-79.8	1.3	i	93.3*	-10.3
NS(=O)(=O)c1ccc(NC(=S)Nc2ccc(S(=O)(=O)N3CCCC3)cc2)cc1	-0.2	43.1*	10.8	i	11.4	-2.4
CCC(C)(C)NC(=O)CN(CC1CCCO1)C(=O)CNS(=O)(=O)c1ccccc1 (stereo unspecified)	1.1	-12.0	-11.0	i	41.6	-7.8
COc1ccc(CCNC(=O)Cc2cccc(C(F)(F)F)c2)cc1OC	-2.0	32.1	-17.8	i	14.4	-14.3
CCc1nnc(SCC(=O)Nc2ccc(N3CCOCC3)cc2)n1C	-2.2	-3.7	-1.5	i	32.6	-7.4
Nc1nnc(-c2cc3c(ccc4ccccc43)oc2=O)s1	.	.	85.9*	i	21.4	.
Cc1ccc(C)c(NC(=O)CCNS(=O)(=O)c2ccc3[nH]c(=O)oc3c2)c1	3.2	-15.6	72.6*	i	31.5	7.4
Cc1[nH]c2ccccc2c1N=Nc1cccc(C(=O)O)c1	0.2	-11.2	-5.0	i	3.0	-3.4
CCOC(=O)c1c(C)oc2c1c(C=NCc1ccccn1)c(O)c1ccccc12	.	5.4	120.6*	+	37.3	.
CN(Cc1ccccc1)S(=O)(=O)c1ccc(NC(=S)NC(=O)C2CCCCC2)cc1	-3.5	20.5	-17.7	i	8.4	-8.6
O=c1nc(/C=C/c2cccn2-c2ccc([N+](=O)[O-])cc2)cc(C(F)(F)F)[nH]1	10.8	-74.7	59.6*	+	-15.2	5.6
O=C(O)c1ccc(NCc2cccc(Br)c2)cc1	-0.7	-1.0	+	+	3.8	0.1
COc1ccc(C2C3=C(CC(C)(C)CC3=O)Nc3c2c(=O)n(C)c(=O)n3C)cc1OC (stereo unspecified)	0.6	2.6	+	i	-7.9	-7.9
CSc1nsc2nc(=O)c(/C=C3\C(C)=Nc4ccc(C)cc43)c(N)n12	1.7	-19.9	?	i	2.0	-7.7
O=C(COC(=O)c1n[nH]c2ccccc12)c1cccc(Br)c1	-3.0	-2.1	-6.4	i	60.6*	-7.9
Cc1cc(/C([O-])=C(/C(=S)Nc2ccc(F)cc2)[n+]2ccccc2)c(C)n1Cc1ccccc1Cl	7.1	-38.1	39.8	i	-51.3	0.9
Cc1cc2ncn(/N=C/c3ccc([N+](=O)[O-])o3)c2cc1C	-0.8	-55.6	18.7	i	68.7*	2.5
CCN(CC(=O)Nc1c(F)cccc1F)C(=O)c1cccc(S(=O)(=O)NCc2ccccc2)c1	-0.1	8.7	.	.	.	-11.0
COC(=O)C1=C(C)N(Cc2ccccc2)C(=O)N[C@H]1c1ccccc1	-6.6	-6.5	-8.1	i	-6.1	-11.7
CCC(Sc1nc2ccsc2c(=O)n1Cc1ccc(C(=O)O)cc1)C(=O)Nc1ccc(C)c(Cl)c1 (stereo unspecified)	-6.7	7.0	14.3	i	43.7	-7.1
COc1ccc(C(=O)CSc2nnc(-c3cnccn3)n2Cc2ccco2)cc1	-0.2	-3.8	-6.8	i	55.2	-2.1
COc1cc2c(cc1OC)CN(C(=O)CSc1ccccc1C)CC2	-2.4	45.5*	.	.	.	3.2
O=S(=O)(NCCN1CCN(S(=O)(=O)c2ccccc2F)CC1)c1ccccc1F	-0.7	8.7	.	.	.	-2.1
COC(=O)c1sc(S(=O)(=O)N2CCCCC2C)c(C(=O)OC)c1C (stereo unspecified)	-1.9	-5.0	.	.	.	-4.9
N#C/C(=C\c1ccc(O)c(Br)c1)C(=O)NCc1ccccc1	3.9	-6.8	8.4	i	23.6	0.9
